Molecular target: Neurogenic locus notch homolog protein 3 (Homo sapiens) (UniProt Q9UM47)
Test: small molecules binding NOTCH3 protein – biochemical, 635/667 nm fluorescence, primary screen (AID 1096)
Conditions: small-molecule microarray, 635 nm fluorescence, higher = more signal

Neurogenic locus notch homolog protein 3 (Homo sapiens), sequence (Q9UM47 whole entry, looked up): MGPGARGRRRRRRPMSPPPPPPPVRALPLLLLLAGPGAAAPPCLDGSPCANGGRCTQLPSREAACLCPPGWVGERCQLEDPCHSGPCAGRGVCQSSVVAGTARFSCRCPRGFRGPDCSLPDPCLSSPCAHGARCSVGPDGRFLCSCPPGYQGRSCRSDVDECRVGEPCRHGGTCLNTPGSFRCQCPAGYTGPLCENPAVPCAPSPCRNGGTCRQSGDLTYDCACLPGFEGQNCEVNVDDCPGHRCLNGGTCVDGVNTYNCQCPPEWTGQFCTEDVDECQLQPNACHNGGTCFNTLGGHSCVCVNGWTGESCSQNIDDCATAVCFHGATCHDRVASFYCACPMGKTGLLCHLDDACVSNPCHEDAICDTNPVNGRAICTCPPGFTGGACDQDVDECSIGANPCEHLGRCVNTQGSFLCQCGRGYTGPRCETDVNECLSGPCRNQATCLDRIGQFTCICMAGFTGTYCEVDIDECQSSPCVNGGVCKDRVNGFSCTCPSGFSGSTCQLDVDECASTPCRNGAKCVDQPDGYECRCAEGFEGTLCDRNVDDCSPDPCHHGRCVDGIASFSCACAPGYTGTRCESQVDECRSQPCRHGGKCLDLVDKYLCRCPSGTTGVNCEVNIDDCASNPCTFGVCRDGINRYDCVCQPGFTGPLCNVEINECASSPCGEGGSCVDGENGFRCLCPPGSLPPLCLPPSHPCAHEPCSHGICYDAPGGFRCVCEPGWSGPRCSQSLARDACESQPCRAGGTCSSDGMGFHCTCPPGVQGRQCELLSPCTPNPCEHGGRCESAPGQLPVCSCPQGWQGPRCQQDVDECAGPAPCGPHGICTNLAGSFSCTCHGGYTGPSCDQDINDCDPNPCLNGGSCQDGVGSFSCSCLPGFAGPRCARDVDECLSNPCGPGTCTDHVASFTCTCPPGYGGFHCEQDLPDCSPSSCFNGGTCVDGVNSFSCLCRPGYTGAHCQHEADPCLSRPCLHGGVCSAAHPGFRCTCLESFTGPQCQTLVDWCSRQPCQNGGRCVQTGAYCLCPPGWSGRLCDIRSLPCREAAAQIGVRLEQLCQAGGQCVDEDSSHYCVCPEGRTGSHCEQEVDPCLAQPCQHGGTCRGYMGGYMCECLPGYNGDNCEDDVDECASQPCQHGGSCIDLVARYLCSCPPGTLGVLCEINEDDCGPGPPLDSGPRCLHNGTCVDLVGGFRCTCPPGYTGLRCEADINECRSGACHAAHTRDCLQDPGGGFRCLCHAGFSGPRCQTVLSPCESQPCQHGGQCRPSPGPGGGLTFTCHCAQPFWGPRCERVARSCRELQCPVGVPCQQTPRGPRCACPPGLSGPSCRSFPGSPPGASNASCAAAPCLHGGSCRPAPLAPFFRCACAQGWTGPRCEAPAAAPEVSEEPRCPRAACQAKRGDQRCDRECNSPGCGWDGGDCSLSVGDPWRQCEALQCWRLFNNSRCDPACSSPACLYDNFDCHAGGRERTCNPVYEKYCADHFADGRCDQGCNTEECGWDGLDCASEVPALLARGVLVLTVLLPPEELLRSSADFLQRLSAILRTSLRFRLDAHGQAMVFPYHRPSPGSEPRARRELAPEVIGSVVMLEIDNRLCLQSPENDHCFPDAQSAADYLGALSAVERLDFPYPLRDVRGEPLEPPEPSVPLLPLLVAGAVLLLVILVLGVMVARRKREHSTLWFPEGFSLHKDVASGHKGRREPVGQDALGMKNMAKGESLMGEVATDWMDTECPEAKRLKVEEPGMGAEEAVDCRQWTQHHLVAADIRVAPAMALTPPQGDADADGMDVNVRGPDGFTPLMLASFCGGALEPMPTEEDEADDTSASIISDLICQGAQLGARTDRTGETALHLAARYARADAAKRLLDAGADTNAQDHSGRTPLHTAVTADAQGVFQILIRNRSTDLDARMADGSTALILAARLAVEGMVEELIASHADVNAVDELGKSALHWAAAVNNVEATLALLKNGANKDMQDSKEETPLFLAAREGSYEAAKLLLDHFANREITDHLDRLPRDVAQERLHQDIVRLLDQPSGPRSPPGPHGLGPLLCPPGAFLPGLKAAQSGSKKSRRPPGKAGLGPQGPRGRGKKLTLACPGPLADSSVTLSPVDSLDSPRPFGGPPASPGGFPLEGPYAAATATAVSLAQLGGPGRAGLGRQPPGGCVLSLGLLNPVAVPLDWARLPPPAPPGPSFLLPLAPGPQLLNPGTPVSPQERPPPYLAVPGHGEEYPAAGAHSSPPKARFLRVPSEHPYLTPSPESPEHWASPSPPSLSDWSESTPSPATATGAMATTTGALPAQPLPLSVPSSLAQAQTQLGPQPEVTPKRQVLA

| Structure (SMILES) | composite z-score |
| --- | --- |
| CC(C)=NO[C@H](C)c1cn([C@H](CO)Cc2ccccc2)nn1 | 0.104 |
| CCOC(=O)[C@H](CC(C)C)NC(=O)CCC1CC(OC(=O)NCc2cccc3ccccc23)CC2(CCCC(COC(=O)NCCOc3ccccc3)O2)O1 (stereo partly specified) | 0.859 |
| O=C1C[C@@H](O)[C@@H](O)[C@@H]2[C@@H]3C(=O)N(C[C@@H]4CCCO4)C(=O)[C@@H]3CC[C@@H]12 | 0.472 |
| CCOC(=O)[C@H](CC(C)C)NC(=O)CCC1CC(OC(=O)NCc2cccc3ccccc23)CC2(CCCC(COC(=O)NCCc3ccc(Cl)cc3)O2)O1 (stereo partly specified) | 0.741 |
| CO[C@H]1COC(=O)CC=C[C@@H](C)[C@H](NS(=O)(=O)c2ccc(C)cc2)COC(=O)CCC[C@@H]1C | 0.77 |
| CO[C@H]1COC(=O)[C@H](C)NC(=O)CC=C[C@@H](C)[C@H](OC)COC(=O)[C@@H](OCc2ccccc2)C=C[C@@H]1C | -0.458 |
| CCCNC(=O)OC[C@H]1O[C@H](CCON=C(C)CCN2CCCc3nc(C)c(C)cc32)C=C[C@@H]1Oc1ccc(OC)cc1 | 0.991 |
| C#CCCCON=C1C[C@@H](O)[C@@H](O)[C@@H]2[C@@H]3C(=O)N(CC)C(=O)[C@@H]3CC[C@@H]12 | 0.426 |
| COC(=O)[C@H](C)NC(=O)CCC1CC(OC(=O)NCc2ccc3c(c2)OCO3)CC2(CCCC(COC(=O)NCC3CCCCC3)O2)O1 (stereo partly specified) | 1.1 |
| CO[C@H]1COC(=O)CC=C[C@@H](C)[C@H](OC)COC(=O)[C@@H]2CCCN2C(=O)CC=C[C@@H]1C | 0.716 |
| CON=C[C@@H](NS(=O)(=O)c1ccc(C)cc1)[C@H](C)C=CCC(=O)OC | -0.0877 |
| COc1cccc([C@H]2Oc3ccc(OC)cc3C(=NO[C@H](C)c3cn([C@H](CO)Cc4ccccc4)nn3)[C@@H]2O)c1 | -0.657 |
| COc1ccc(COC(=O)NN=C2C[C@@H](O)[C@@H](O)[C@@H]3[C@@H]4C(=O)N(c5cccc(Oc6ccccc6)c5)C(=O)[C@@H]4CC[C@@H]23)cc1 | -0.732 |
| CO[C@@H]1COC(=O)CC=C[C@H](C)[C@H](OC)COC(=O)[C@H](C)NC(=O)CC=C[C@H]1C | 0.273 |
| O=C1C[C@@H](O)[C@@H](O)[C@@H]2[C@@H]3C(=O)N(C[C@@H]4CCCO4)C(=O)[C@@H]3CC[C@H]12 | 0.652 |
| COC(=O)[C@@H]1CC[C@@H](C)[C@H](c2ccc(Br)cc2)N1 | -0.275 |
| COC(=O)[C@@H]1CC[C@H](C)[C@@H](c2ccc(C)cc2)N1C(=O)c1ccc(C=NO[C@H](C)c2cn([C@@H]3COC[C@H]3O)nn2)cc1 | 1.09 |
| Cn1c(=O)n2n(c1=O)[C@H]1[C@H](O)[C@@H]3O[C@@H]3C(=NOCc3ccccc3)[C@H]1CC2 | 0.525 |

| Structure (SMILES) | composite z-score |
| --- | --- |
| CCOC(=O)NN=C1C[C@@H](O)[C@@H](O)[C@@H]2[C@@H]3C(=O)N(c4cccc(Oc5ccccc5)c4)C(=O)[C@@H]3CC[C@@H]12 | -0.362 |
| COC(=O)[C@H](C)NC(=O)CCC1CC(OC(=O)NCc2cccc3ccccc23)CC2(CCCC(COC(=O)NCC(c3ccccc3)c3ccccc3)O2)O1 (stereo partly specified) | 1.09 |
| Cc1ccc(S(=O)(=O)n2c3ccccc3c3nnc(C(=O)c4ccccc4)nc32)cc1 | -0.467 |
| COC(=O)C=CCCc1coc(C=CCNC(=O)OC)n1 | 1.08 |
| CON=C1[C@H]2CCn3c(=O)n(-c4ccccc4)c(=O)n3[C@H]2[C@H](O)[C@@H]2O[C@H]12 | 0.646 |
| CC(C)=CCCC(C)=CCON=C1C[C@@H](O)[C@@H](O)[C@@H]2[C@@H]3C(=O)N(C4CCCCC4)C(=O)[C@@H]3CC[C@@H]12 | -0.407 |
| O=C1[C@H]2[C@H]3[C@H](O)[C@H](O)CC(=NOC[C@@H](O)COCc4ccco4)[C@H]3CC[C@H]2C(=O)N1C[C@@H]1CCCO1 | 0.28 |
| O=C(NN=C1C[C@@H](O)[C@@H](O)[C@@H]2[C@@H]3C(=O)N(C[C@@H]4CCCO4)C(=O)[C@@H]3CC[C@@H]12)OCc1ccccc1 | 0.208 |
| COc1ccc(C#C[C@@H]2C=C[C@H](OC(C)=O)[C@@H](COC(C)=O)O2)cc1 | 0.493 |
| CC(C)CON=C1C[C@@H](O)[C@@H](O)[C@@H]2[C@@H]3C(=O)N(c4cccc(Oc5ccccc5)c4)C(=O)[C@@H]3CC[C@@H]12 | 0.046 |
| CCOC(=O)[C@H](CC(C)C)NC(=O)CCC1CC(OC(=O)NCc2cccc3ccccc23)CC2(CCCC(COC(=O)NCc3cccc(C(F)(F)F)c3)O2)O1 (stereo partly specified) | 0.359 |
| C#CCCCON=C1C[C@@H](O)[C@@H](O)[C@@H]2[C@@H]3C(=O)N(Cc4ccccc4)C(=O)[C@@H]3CC[C@@H]12 | 0.0798 |
| COc1ccc(O[C@H]2C=C[C@@H](c3ccccc3)O[C@@H]2CON=CC[C@@H]2C=C[C@H](OC(C)=O)[C@@H](COC(C)=O)O2)cc1 | -0.22 |
| CC(C)(C)N1C(=O)[C@H]2[C@H]3[C@H](O)[C@H](O)CC(=O)[C@H]3CC[C@H]2C1=O | 0.611 |
| Cc1cc2c(nc1C)CCCCN2CC(C)ON=C[C@@H](C)[C@H](OCc1ccccc1)C(C)C (stereo partly specified) | -1.01 |
| C#CCCCON=C1C[C@@H](O)[C@@H](O)[C@@H]2[C@@H]3C(=O)N(CCC(=O)OCC)C(=O)[C@@H]3CC[C@H]12 | 1.1 |
| CCOC(=O)[C@H](CC(C)C)NC(=O)CCC1CC(OC(=O)NCc2cccc3ccccc23)CC2(CCCC(COC(=O)NCCOC)O2)O1 (stereo partly specified) | 1.08 |
| COc1ccc(COC(=O)NN=C2C[C@@H](O)[C@@H](O)[C@@H]3[C@@H]4C(=O)N(c5ccc(F)cc5F)C(=O)[C@@H]4CC[C@H]23)cc1 | -0.425 |
